# In ChEMBL document CHEMBL4513216, “Probing the Open Global Health Chemical Diversity Library for Multistage-Active Starting Points for Next-Generation Antimalarials” (ACS Infect Dis, 2020):
# Out of some 69,000 compounds screened, about 8,600 (12%) showed an effect of 50% or more. The list comes from a sample in which strong results are over-represented; it also holds similar structures and randomly drawn compounds.
# Tested on: Plasmodium berghei
# Assay: Screen against P. berghei liver stage (PbLuc), transformed with Luciferase, at 10uM
# Format: functional, HepG2
# Conditions: tested at 10 uM
row,Compound,INHIBITION [%]
1,CN1CCN([C@H]2CCN(C(=O)c3nn(C)cc3Cl)C[C@H]2CCCO)CC1,8.7
2,Cc1nc(NCc2nccn2C)cc(C2COCCN2)n1 (centres undefined),23.375
3,Cc1ncc2c(n1)CN(CC(=O)Nc1nnc(C)s1)CC2,34.7
4,Cn1cccc1C(=O)N1C[C@@H]2CC[C@H]1CN(Cc1cscn1)C2,-9.39
5,Cc1nccc(N2CCC(=O)N(CC3CC3)C(C(C)C)C2)n1 (centres undefined),27.2
6,CC(C)c1nnc(NC(=O)Cc2csc(-c3nnc[nH]3)n2)s1,76.7
7,Cc1ccc(CN(CC(=O)NC2CCOCC2)c2ccc(F)cc2)o1,67.8
8,Cc1cc(C(=O)NCCc2c(C)nn(C)c2C)nc(N2CCCCC2)n1,-10.5
9,Cc1cnc(N2CCC3(CC2)CN(c2ccsc2)C(=O)CO3)nc1,53.9
10,O=C(NCCc1ccccn1)N1CCSC2(CCCCC2)C1,3.17
11,COc1c(C(=O)NC(C)Cc2ccccc2Cl)c(C)nn1C (centres undefined),17.5
12,CC(c1cccc(-c2ncc(C#N)c(N)n2)c1)N(C)C (centres undefined),-0.996
13,Cc1ccc(CN(CCCN(C)C)Cc2cnc(C)n2C)o1,9.93
14,CC(CCN1CCC(n2cc(CCO)nn2)CC1)c1ccccc1 (centres undefined),24.9
15,O=C(Nc1cccs1)NC(CCCO)c1ccccc1 (centres undefined),24.3
16,COCC(=O)NCCSCCOc1cccc(Br)c1,18
17,Cc1cc(CN2CCCC2c2noc(C3CC3)n2)c2ccccc2n1 (centres undefined),64.5
18,COc1ccc2c(c1)NC(C1CCN(C(=O)C(C)C)CC1)NS2(=O)=O (centres undefined),-12.3
19,CCO[C@@H]1CCN(C(=O)c2cnc(C)cn2)[C@@H]1Cc1cnn(C)c1,53.2
20,CC1(C(=O)NCc2ccsc2)CCOCC1,44.9
21,Cc1nccn1C1CCCN(C(=O)c2ccc3cc[nH]c3c2)C1 (centres undefined),4.52
22,CNC(=O)NCC(=O)Nc1ccccc1N1CCc2ccccc21,30.5

row,Compound,INHIBITION [%]
1,N#CCSCCCN1CCCN(C(=O)c2ccccc2)CC1,50.1
2,CN(C)C1CCN(C(=O)c2cc3c(s2)CCN3C(=O)C2CC2)CC1,49.1
3,c1ccc(-n2ccnc2)c(CNCC2CNc3ccnn3C2)c1 (centres undefined),55.1
4,N#Cc1ccccc1N1CCCN(CC(=O)Nc2ccc(Cl)cn2)CC1,37.7
5,CCn1ncc(C(=O)NCc2ccc(C)c(OC)c2)c1C(F)(F)F,46.7
6,Cc1nn(C)cc1NC(=O)CN1CCN(C2CCCC2)C(=O)C1,19.35
7,COc1c(CNCCc2c[nH]c3cc(F)ccc23)c(C)nn1C,70.2
8,CC(=O)N(CCc1ccccc1)CC(=O)Nc1ccccc1C#N,45.8
9,CC(C)(CN1CCCC1)CN1CCC(Cn2cc(CCO)nn2)CC1,-6.03
10,CO[C@@H]1CCN(c2ncc(F)cn2)[C@@H]2CN(Cc3cccnc3)C[C@@H]21,31.4
11,CNc1cc(N2CCCC2CNCc2cnc(C)s2)ncn1 (centres undefined),7.61
12,COc1ncccc1-c1ncccc1NC(=O)C(C)C,24.3
13,Cc1cccc(C2CCCN(S(=O)(=O)c3cccnc3)C2)n1 (centres undefined),19.36
14,CN(C)C(=O)COCc1cncc2c1CCN(C1CCOCC1)C2,4.68
15,CC(C)(C)CC(=O)NCC(=O)Nc1ccn(Cc2ccccc2)n1,21.6
16,O=C(Nc1cccc(C(F)(F)F)c1)N1CCN(CCn2ccnc2)CC1,60.2
17,Cc1cc(C2CCC2)nc(N2CCC3(CCCN(C)C3=O)C2)n1 (centres undefined),-14.3
18,COC(=O)N1CCc2ccc(NC(=O)c3cn(C)nn3)cc2C1,-28.4
19,Cc1nc(C)n(C2CCCN(C(=O)c3cc(C4CC4)on3)C2)n1 (centres undefined),29.2
20,Cc1ccc(CN2C[C@@H]3CN(C(=O)c4cccn4C)C[C@@H]3C2)cc1,8.74
21,CC1(c2ncc(CN(CC(=O)O)Cc3ccccc3)cn2)CCCCO1 (centres undefined),16.9
22,O=C(C1CCOC1)N1CC[C@@H](O)[C@@H]1Cc1ccccc1 (some centres undefined),10.7

row,Compound,INHIBITION [%]
1,CC1COCCN1C(=O)Cc1cc(Cl)c2c(c1)OCCO2 (centres undefined),26.8
2,CC(C)(CO)NCc1ccc(OCc2ccc3c(c2)OCCO3)cc1,13.5
3,C[C@@H](NC(=O)c1ccc(Cl)cc1)c1onc(-c2cccnc2)c1C(=O)O,-4.82
4,CCCC(C(=O)NCCc1nc(C)cs1)N(C)C (centres undefined),26
5,O=C([C@H]1CN(CCc2ccccc2)C[C@H]2OCC[C@@H]12)N1CCCO1,8.57
6,COC(=O)c1ccc(N2CCN(C(=O)C3CC3)C(C)C2)cc1 (centres undefined),31.6
7,CCn1ccnc1CN1CCN(Cc2ccc(C)o2)[C@@H]2CS(=O)(=O)C[C@@H]21,16.7
8,CC(C)NC(=O)CC1(Cn2cnnn2)CCCCC1,35.8
9,Cn1nccc1C(=O)N1C[C@@H]2CN(S(C)(=O)=O)CCO[C@@H]2C1,40.5
10,O=S(=O)(Nc1cnc(N2CCCC2)nc1)c1ccc(C(F)(F)F)cc1,37.3
11,COc1cc(NC(=O)NCC2CCCO2)cc(OC)c1OC (centres undefined),29.8
12,COC[C@H]1CCC[C@H]1Nc1ncnc2c1CCNCC2,-6.94
13,CC(=O)N1CCc2[nH]cnc2C12CCN(C(=O)Cc1cccs1)CC2,61.5
14,COCC1CC2(CCN(C(=O)c3ccc(C)nc3)CC2)CO1 (centres undefined),-26.1
15,O=C(CCCc1cn[nH]c1)N1C[C@@H](CN2CCOCC2)[C@@H](CO)C1,2.3
16,COc1ccc(C(=O)CCc2nc(C3CC3)no2)cc1,-23.3
17,CC(C)(C)n1ncc2c1CCCC2NCc1cccc2c1OCO2 (centres undefined),20.2
18,Cc1ccc(CN2CCc3ncnc(C4CC4)c3CC2)s1,34.8
19,Fc1ccccc1Oc1nccnc1C1CCN(C2CCOCC2)CC1,25.8
20,Cc1noc(C(C)C)c1C(=O)NS(=O)(=O)c1ccc2c(c1)OCCCO2,7.9
21,Cc1ccc2c(n1)N(CCN(C)C)CCN(Cc1c(C)noc1C)C2,42.6
22,Cc1ccc(CC(=O)N2CCOCC2c2c(C)n[nH]c2C)cc1 (centres undefined),67.5

row,Compound,INHIBITION [%]
1,CCn1cc(CNCCNc2ncc(Cl)cc2Cl)cn1,15.7
2,CC(CNC(=O)c1ccc(=O)[nH]n1)N1CCc2ccccc21 (centres undefined),53
3,CCN(Cc1c(C)nn(CC)c1C)S(=O)(=O)c1cn(C)nc1C,8.49
4,COc1cc(CNCC2CN(C3CC3)CCO2)cc(OC)c1 (centres undefined),-18.3
5,Cc1ccc2cc(C(=O)N3CCS(=O)(=O)CC3)[nH]c2c1,53.6
6,COC(=O)CNC(=O)c1cn(Cc2ccccc2F)nn1,82.9
7,c1cnc(N2CCC3(CCCN(Cc4ccncc4)C3)CC2)nc1,82.3
8,Oc1cc(C2CCCCN2Cc2cccs2)nc(-c2ccccn2)n1 (centres undefined),86.3
9,c1ccc(Cc2noc(-c3ccc(NCC4CCCCO4)nc3)n2)cc1 (centres undefined),26
10,C[C@@H]1CN(C(=O)c2nc3sccn3c2-c2ncc[nH]2)C[C@H](C)O1,11.3
11,Cc1nn(C)c2c(NCc3ccncc3)nc(C3CC3)nc12,-6.91
12,O=C(c1ccnnc1)N1C[C@H]2CN(Cc3cccc(F)c3)C(=O)[C@H]2C1,34.6
13,CCn1c(O)c(C(C)=O)c2cc(C)ccc21,33.4
14,CCn1ncc(S(=O)(=O)NC2(CN3CCOCC3)CCCCC2)c1C,32.8
15,Cc1n[nH]c2c1C(c1ccc(Br)cc1)SCC(=O)N2 (centres undefined),61.8
16,Cc1cc(-n2c(C)cn(CN(C)CC3CC3)c2=O)no1,-8.9
17,CN(C)Cc1ccnc(C2CCCN2Cc2ccncc2)n1 (centres undefined),40.4
18,Cc1ccc(C(=O)NCCN2CCOCC2)c(=O)[nH]1,-14.1
19,CC1(C(=O)N2CCOCC2)CN(C2CCCCC2)CCO1 (centres undefined),56.8
20,COc1ccc2c(c1)CC(C(=O)N(C)CCCc1cnn(C)c1)CO2 (centres undefined),-1.91
21,COc1cccc(OC)c1C(=O)NCC(c1cccn1C)N1CCCC1 (centres undefined),30
22,CC(C)n1nc2c(cc1=O)CN(CCOc1ccccc1C#N)CC2,12.7

row,Compound,INHIBITION [%]
1,Cc1noc(C)c1CN(C)C(=O)c1nc(N2CCCC2)ncc1Cl,61.9
2,Cn1ncc2c(=O)[nH]c(CN3CCCC3CCc3ccccc3)nc21 (centres undefined),19.6
3,CC(=O)N[C@@H]1CN(C(=O)c2csc(C(C)C)n2)C[C@H]1C(C)C,9.87
4,COc1c(CNCCNC(=O)c2ccc(C)cc2)c(C)nn1C,52.7
5,CNS(=O)(=O)Cc1cccc(CNc2ccc(Cl)cn2)c1,45.2
6,CC(C)OCCCN(CC(=O)N1CCNCC1)C(=O)c1cccc(Cl)c1,25.9
7,CN(CCCO)c1nc(-c2ccc(C(N)=O)cc2)nc2c1CCNC2,-3.3
8,NCC1[C@H]2CN(CCc3ccccc3)C[C@@H]12 (some centres undefined),33.2
9,COCCC1(CO)CCCN(C(=O)c2cccnc2O)C1 (centres undefined),56.3
10,Cc1cccc(C(=O)N2C[C@@H]3C(CC(=O)N4CCCC4)[C@@H]3C2)n1 (some centres undefined),-2.35
11,O=C(CCn1cccn1)N1CCSCC1,4.55
12,c1cncc(CN2CCCC(c3nnc(-c4cnccn4)o3)C2)c1 (centres undefined),-22.6
13,Cc1ccc(Cn2cc(Br)c(NS(C)(=O)=O)n2)cc1,19.575
14,COc1ccc(NS(=O)(=O)c2cnc(NC(C)=O)s2)cc1,50.7
15,O=C(C1CCS(=O)(=O)CC1)N1CCC(Cc2ccc(F)cc2)CC1,57.3
16,CCSCc1nc(O)c2nnn(C3CCN(Cc4ccoc4)CC3)c2n1,18.39
17,CC(C)(C)NC(=O)CN1CCCN(Cc2ccc(C#N)cc2)CC1,-7.77
18,CN(C)C(=O)CN1C[C@H]2CCN(c3ncccn3)CC[C@H]2S1(=O)=O,-85.3
19,CCOCCCNC(=O)c1nn(CC)cc1Br,1.86
20,Cc1cc(S(=O)(=O)NCC(C)(O)CN(C)C)c(F)cc1F (centres undefined),36.5
21,O=c1oc(-c2ccc(F)cc2)nn1CN1CCN(C2CCCC2)CC1,29.4
